According to PubChem BioAssay AID624354 (Sanford-Burnham Center for Chemical Genomics, 2012):
Hit rate of the full screen: of about 360,000 compounds, about 3,800 (1.1%) were called active. This excerpt belongs to a sample that is enriched for actives. Values without a mark were called inactive.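 The calls were made as follows: active = compounds causing at least 50% loss of cell viability in the single-dose screen, relative to plate controls; inactive = the rest.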

Assay: viability loss with TRAIL in NB7+C8 cells, primary screen, TRAIL sensitizer project, cell-based, ATPlite luminescence (AID 624354)
Conditions: at 10 µM, stronger effect = higher value

| Compound | inhibition (viability loss, TRAIL sensitization) |
| --- | --- |
| Cc1cccc(NC(=O)/C=C/c2ccc3c(c2)OCO3)n1 | 79.8% (active) |
| Cn1c(-c2ccc(C(=O)c3ccccc3)s2)nc2ccccc21 | 66.6% (active) |
| COc1ccc(CCNC(=O)CN(c2ccccc2)S(C)(=O)=O)cc1OC | -3.49% |
| CCOC(=O)C(=Cc1ccccc1)C(=O)c1ccccc1 | 18.2% |
| CN(C)CCNC(=O)c1ccc(Cl)c2cc3ccccc3nc12 | 56% (active) |
| Cc1ccc(S(=O)(=O)NC[C@H]2O[C@@H](n3cnc4c(N)ncnc43)[C@H](O)[C@@H]2O)s1 | -2.79% |
| O=c1c2c(nc3cc(-c4cccc(Cl)c4)[nH]n13)CCCC2 | 63.1% (active) |
| COc1ccc(N2CC(C(=O)N[C@@H](C)C(=O)N3CCCCC3)CC2=O)cc1 (some centres undefined) | 5.67% |
| NC(c1csc(NC(=O)Nc2cccc(C(F)(F)F)c2)n1)C1CCCCC1 (centres undefined) | 88.8% (active) |
| COc1ccc(NC(=O)c2ccc(C#CC(C)(C)O)cc2)cc1 | 0.194% |
| CCc1ccc(CNC(=O)C2CCN(c3nnc(C)c4c(C)n(-c5ccc(C)cc5)nc34)CC2)cc1 | 84.7% (active) |
| CN(C)C(=O)CCc1ccc2c3c([nH]c2c1)[C@]1(CCc2ccccc2)[C@@H](C(=O)N2CCCCC2)C[C@H](CC(=O)NCCC2=CCCCC2)C(=O)N1CC3 | 13.2% |
| O=C(CN1CCCC1)Nc1sc2c(c1C(=O)Nc1ccccc1)CCCC2 | 20.1% |
| CC(=O)Nc1ccc(S(=O)(=O)NC(C)C(=O)OCCOc2ccc(F)cc2)cc1 (centres undefined) | -1.76% |
| CC(C)(C)NC(=O)C(CCc1ccccc1)n1c(=O)c(-c2ccccc2)nc2ccccc21 (centres undefined) | -2.69% |
| O=c1ccn([C@@H]2O[C@H](CNS(=O)(=O)c3cc4ccccc4s3)[C@@H](O)[C@H]2O)c(=O)[nH]1 | 5.61% |
| O=C1C[C@@H]2c3c(cccc3CN1Cc1ccccc1)C[C@@H](O)[C@H]2O | -11.3% |
| O=C(Cn1c2[n+](c3ccc(C(F)(F)F)cc31)CCCCC2)Nc1c(F)cccc1F | 3.77% |
| COCCCNC(=O)c1cccc2c(-c3ccc(O)c(OC)c3)coc12 | 14.2% |
| CC(=O)c1cccc(-c2cnc3c(NC=O)cc(-c4ccc(N(C)C)cc4)cn23)c1 | 17.5% |
| CC(C)Cn1c(N)c(C(=O)COC(=O)CN2C(=O)C3CC=CCC3C2=O)c(=O)n(C)c1=O (centres undefined) | 13.4% |
| COc1ccc(/C=N/NC(=O)Cn2cc(C(F)(F)F)ccc2=O)cc1 | -0.17% |
| COC(=O)Cc1ccc(OC2(C)CCN(Cc3ccc4c(c3)OCCO4)C2)cc1 (centres undefined) | -7.8% |
| O=C(/C=C/Nc1ccc(S(=O)(=O)Nc2cnc3ccccc3n2)cc1)c1cccnc1 | -7.32% |

| Compound | inhibition (viability loss, TRAIL sensitization) |
| --- | --- |
| Cc1ccc(-c2ccc(CN3C(C(C)C)C(=O)N(Cc4cn(CCC5OCCO5)nn4)CCS3(=O)=O)cc2)cc1 (centres undefined) | -2.12% |
| COc1ccc(OC)c(/C=C/C(=O)c2ccc3c(c2)OCO3)c1 | 12.1% |
| COc1cc2c(cc1OC)CN(C(=O)c1cc(S(=O)(=O)N3CCCCC3)ccc1Cl)CC2 | 1.71% |
| CCOc1ccc(-c2nnc(-c3ccco3)o2)cc1 | 55.3% (active) |
| CCOCCCN(C(=O)Cn1nnc(-c2ccc(OC)c(OC)c2)n1)C(CC)C(=O)NC1CCCC1 (centres undefined) | -5.95% |
| COc1ccc(-c2nc(-c3ccccc3)no2)c(OC)c1 | 83% (active) |
| COC(=O)C[C@@H]1C=C[C@@H](NC(=O)c2cccnc2)[C@@H](CO)O1 | -8.25% |
| Cc1cccc(NC(=O)c2nc(S(=O)(=O)Cc3ccccc3)ncc2Cl)c1 | 86.5% (active) |
| CC(=O)Nc1ccc(C(=O)/C=C/c2ccc[nH]2)cc1 | 1.89% |
| COC(=O)c1ccc(C2C3=C(Nc4nnnn42)c2ccccc2OC3)cc1 (centres undefined) | -2.52% |
| Cc1ccccc1S(=O)(=O)N1[C@@H](c2cccc(Cl)c2)C(C(=O)O)=CC[C@H]1c1ccc(Cl)cc1 | 15.5% |
| COc1ccc2c(c1)cc1n2CCN=C1NN | 6.58% |
| O=C(COc1ccc2c(C(F)(F)F)cc(=O)oc2c1)Nc1ccc2c(c1)OCCO2 | -2.58% |
| OCC1(Cc2ccccc2C(F)(F)F)CCN(Cc2cccc3cnccc23)CC1 | 2.15% |
| FC(F)(F)c1ccc2nnc(-c3c(Cl)cccc3Cl)n2c1 | 24.4% |
| Cc1ccc2nc(-c3ccncc3)cc(C(=O)Nc3ccc(OC(F)F)cc3)c2c1 | 14.5% |
| O=S(=O)(Cc1ccccc1)c1nc2ccccc2n1Cc1ccccn1 | -8.41% |
| COc1ccc(CCNc2cc(N3CCN(C(=O)c4ccccc4OC)CC3)ccc2[N+](=O)[O-])cc1OC | 39.3% |
| O=C(c1cc2c(s1)CCC2)N1CCN(c2ccccc2)CC1 | -1.76% |
| CC1(C(=O)NS(=O)(=O)C2CC2)CCCN(C(=O)CSc2ccccc2)C1 (centres undefined) | -10.3% |
| Oc1ccc(/C=N/Nc2nc(-c3ccccc3F)nc3ccccc23)c(O)c1 | 60.2% (active) |
| Cc1ccccc1C(=O)NNC(=O)CN1C(=O)c2ccccc2C1=O | -2.34% |
| COc1ccc(C=C(C#N)C#N)c(CSc2ccccn2)c1 | 1.8% |
| Cc1ccc(OCCNC(=O)CN2C(=O)NC3(CCCC3)C2=O)cc1 | -18.7% |

| Compound | inhibition (viability loss, TRAIL sensitization) |
| --- | --- |
| O=C(CN(C(=O)c1csnn1)c1cccc(F)c1)NCc1ccc(F)cc1 | -4.16% |
| CCCNC(=S)N1CCC(NC(=O)C23CC4CC(CC(C4)C2)C3)CC1 | 26.6% |
| COCCn1c(SCC(=O)c2[nH]c(C)c(C(C)=O)c2C)nc2ccccc2c1=O | -10% |
| CCOC(=O)c1c(NC(=O)COC(=O)c2ccc(S(=O)(=O)C(F)F)cc2)sc(C(=O)N(C)C)c1C | -18.3% |
| COc1cccc(-c2cc3nc(NCCOc4ccccc4Cl)n(C)c(=O)c3s2)c1 | -1.03% |
| COC(=O)c1sc(NC(=O)c2ccc(OC)cc2OC)nc1C | 82.4% (active) |
| COC(=O)N(NC(=O)C(O)(C(C)C)C(C)C)c1ccccc1 | 21.8% |
| CCOc1ccc(C(C)=O)cc1CSc1nnc(-c2ccncc2)n1CCOC | -21.1% |
| C[C@@H]1CC2=C(C(=O)OC(C)(C)O2)[C@@H](C2CC2)O1 | -8.67% |
| CCC(=O)Nc1nnc(S(=O)(=O)N2CCCc3ccccc32)s1 | 18.7% |
| Cc1ccc2nc(-c3ccncc3)cc(C(=O)Nc3ccncc3)c2c1 | 54% (active) |
| COc1ccc(CCNC(=O)c2c(C)nn(-c3ccccc3)c2Cl)cc1 | -4.85% |
| COc1cc(C)c(CN2CCN(C(=O)CCC(=O)c3ccc(C)s3)CC2)cc1OC | 16.8% |
| CN1CC(c2ccccc2)C2(COc3ccccc3C2=O)C12C(=O)Nc1ccccc12 (centres undefined) | 1.61% |
| CC1CC(C)CN(CC(=O)N2c3ccccc3CCc3ccccc32)C1 (centres undefined) | -22.2% |
| O=[N+]([O-])c1cc(Br)c(O)c(/C=N/Nc2nc3ccccc3s2)c1 | 51.2% (active) |
| COc1ccc(S(=O)(=O)N2CCOCC2)cc1NC(=O)CC1CC2CCC1C2 (centres undefined) | -19.8% |
| CC(C)CNC(=S)NC(=O)c1ccc(Cl)cc1 | -9.78% |
| O=C(c1cc2ccccc2o1)N1CCN(c2cccc(C(F)(F)F)c2)CC1 | -2.4% |
| CC(C)COc1ccc(C(=O)OCC(=O)NCCC2=CCCCC2)cc1 | -6.49% |
| COc1ccc2cc(CCl)c(Cl)nc2c1 | -1.84% |
| COC(=O)c1ccc(OC(=O)c2cnccn2)cc1 | 6.75% |
| NC(N)=N/N=C/c1ccc(OCc2ccc(Cl)cc2Cl)cc1 | 50.1% (active) |
| CC(C)NC(=O)CSc1nnc(COc2ccccc2Cl)o1 | 11.2% |

| Compound | inhibition (viability loss, TRAIL sensitization) |
| --- | --- |
| CCc1ccc(-c2cc3c(=O)n(CC(=O)NCCCN4CCN(Cc5ccccc5)CC4)nc(C)n3n2)cc1 | 57.1% (active) |
| O=[N+]([O-])c1ccc(C=Nc2ccc(Cl)cc2Cl)s1 | 53.8% (active) |
| CCOC(=O)C(NS(=O)(=O)c1ccc(C)cc1)(C(F)(F)F)P(=O)(OCC(C)C)OCC(C)C (centres undefined) | 27.5% |
| CC(C)Oc1ccc(/C=C(\NC(=O)/C=C/c2ccco2)C(=O)NCCc2nc3ccccc3[nH]2)cc1 | -11.3% |
| CC[C@H]1CN2CCc3cc(OC)c(OC)cc3[C@@H]2C[C@@H]1C[C@H]1NCCc2cc(OC)c(OC)cc21 | 53.7% (active) |
| CCCNc1c(N)c(=O)c1=O | -1.54% |
| CCC(C(=O)Nc1c(C)cccc1C)n1c(-c2cc(C)cs2)nc2ccccc21 (centres undefined) | 9.25% |
| CCN(Cc1ccncc1)C(=S)Nc1ccccc1C | -14.3% |
| CCOc1ccc2nc(C(=O)N3CCCC(C)C3)sc2c1 (centres undefined) | 31.9% |
| Cc1ccc(N2CCN(c3ccc(C)cc3)C2c2ccccn2)cc1 | -11.7% |
| CSCCC(NS(=O)(=O)c1ccccc1F)C(=O)N1CC=C(c2ccccc2)CC1 (centres undefined) | 15.4% |
| CS(=O)(=O)N(CC(=O)N1CCN(c2ccc(F)cc2)CC1)C1CCCCC1 | -11.1% |
| Cc1cc(Br)cn2c(Cc3ccccc3C(F)(F)F)c(-c3ccc(Cl)cc3)nc12 | 22.1% |
| CC(=O)N(Cc1cc(=O)[nH]c2ccccc12)c1ccc(C)cc1C | 1.98% |
| COc1ccc(C(C(=O)NC2CCCCC2)N(C(=O)CCl)c2ccccc2Cl)cc1 (centres undefined) | 94.5% (active) |
| N/C(=N\OC(=O)CCC1CCCCC1)c1ccccn1 | -5.71% |
| Cc1ccc(CN2CCN(Cc3cccc(C)n3)CC2CCO)cc1 (centres undefined) | 0.251% |
| O=C(NCCc1ccccn1)c1nc(Cn2cc([N+](=O)[O-])cn2)no1 | 2.01% |
| CCOC(=O)/C(=C\c1ccc([N+](=O)[O-])cc1)C(=O)c1cc(C(C)=O)c(Nc2ccccc2)s1 | 85.2% (active) |
| CCOc1cccc(/C=C/c2ccc3ccccc3n2)c1OC(C)=O | 47.3% |
| CCOC(=O)C/C(C)=N\Nc1ccc([N+](=O)[O-])cc1[N+](=O)[O-] | -7.23% |
| Cc1c(CNCCc2ccccc2)c(C(=O)O)c(C)n1-c1ccccc1 | -25.6% |
